{
  "source": "ChEMBL document CHEMBL4513216",
  "about": "“Probing the Open Global Health Chemical Diversity Library for Multistage-Active Starting Points for Next-Generation Antimalarials” (ACS Infect Dis, 2020)",
  "note": "Hit rate of the full screen: of about 69,000 compounds, about 8,600 (12%) showed an effect of 50% or more. Only a selection was taken, and strong results are over-represented in it overall.",
  "data": [
    {"test_system": "Plasmodium berghei", "test": "Screen against P. berghei liver stage (PbLuc), transformed with Luciferase, at 10uM", "type": "functional, HepG2", "conditions": "tested at 10 uM", "units": {"INHIBITION": "%"}, "values": [
      {"smiles": "CCC(CO)N(Cc1ccsc1)CC1CC1", "note": "(configuration not stated)", "INHIBITION": 50.7},
      {"smiles": "O=C(NC1CCCC1)c1cc2c(s1)CCN2C(=O)c1ccccc1", "INHIBITION": 55.9},
      {"smiles": "CCc1nn(C)c2[nH]nc(NC(=O)c3cccnc3OCC(C)C)c12", "INHIBITION": 47.4},
      {"smiles": "CN1CCCN(c2ncnc(N3CCOCC3)c2N)CC1", "INHIBITION": 32.2},
      {"smiles": "CC(=O)N1CCC(c2cccc(Oc3ccccc3)n2)CC1", "INHIBITION": 9.98},
      {"smiles": "CC(C)c1ccc(O)c(C(=O)NCc2cc[nH]n2)c1", "INHIBITION": 12.8},
      {"smiles": "Cc1n[nH]c(C)c1C1COCCN1C(=O)c1ccc(Cl)o1", "note": "(configuration not stated)", "INHIBITION": -0.482},
      {"smiles": "CC(C)(C)c1ccn(C2(C(=O)O)CCN(c3ncccc3C#N)CC2)n1", "INHIBITION": 7.24},
      {"smiles": "CSCC[C@H](N)C(=O)N1CC(Oc2ccccc2C)C1", "INHIBITION": -13.5},
      {"smiles": "Cc1nc(C)n(CC2CCCCN2c2ncnc3ccsc23)n1", "note": "(configuration not stated)", "INHIBITION": 27.8},
      {"smiles": "O=C(Cn1ccc(=O)cc1)N1C[C@@H]2CC[C@H]1CN(c1ncccn1)C2", "INHIBITION": 15.3},
      {"smiles": "CC(C)NC(=O)C1CCN(c2nc3nc[nH]c(=O)c3s2)CC1", "INHIBITION": 4.35},
      {"smiles": "Cc1ccc(-n2cc(CN3CCOCC3)c(-c3cccc(C)c3)n2)cc1", "INHIBITION": 56.1},
      {"smiles": "Cc1cccc(NC2CCN(C(=O)Nc3cc(F)ccc3F)CC2)n1", "INHIBITION": -7.35},
      {"smiles": "CCNc1ncc(C(=O)NC2CCC(n3cnnc3)CC2)cn1", "note": "(configuration not stated)", "INHIBITION": 37.7},
      {"smiles": "O=C(NCCCn1cncn1)c1ccc(-c2ccccc2)[nH]c1=O", "INHIBITION": -12.9},
      {"smiles": "CCN(Cc1ccc(N(C)C)cc1)S(=O)(=O)c1cc(Br)ccc1OC", "INHIBITION": 7.65},
      {"smiles": "CC(C)(C)C(=O)N1C[C@@H](F)[C@@H](OCc2nc3ccccc3o2)C1", "INHIBITION": 70.7},
      {"smiles": "Cn1cc(CCC(=O)N2CCCC(n3cncn3)C2)cn1", "note": "(configuration not stated)", "INHIBITION": 19.4},
      {"smiles": "Cc1nnc(CNC(C)c2cc(C)c(F)c(C)c2)s1", "note": "(configuration not stated)", "INHIBITION": 36.2},
      {"smiles": "c1cc(CN2CCc3cncnc3C2)c2c(c1)OCCO2", "INHIBITION": 41.6},
      {"smiles": "CC(C(=O)N1CCN(C)CC1)n1cc(Br)cn1", "note": "(configuration not stated)", "INHIBITION": 21.7},
      {"smiles": "CC(C)c1nc(S(=O)(=O)N(C)c2ccc(F)cc2)c[nH]1", "INHIBITION": 54.8},
      {"smiles": "CCOc1ccc(NC(=O)NCC(C)(O)c2cccs2)cc1", "note": "(configuration not stated)", "INHIBITION": 40.6},
      {"smiles": "Cn1cnnc1-c1ccnc(NCc2ccc3c(c2)OCCO3)c1", "INHIBITION": 42.3},
      {"smiles": "CC(=O)c1cc(CN2CCCC23CCN(c2ccccn2)CC3)cs1", "INHIBITION": 12.7},
      {"smiles": "O=C(CC1CC1)N1C[C@@H]2CCN(c3cnccn3)C[C@@H]2C1", "INHIBITION": 15.7},
      {"smiles": "CCc1ccc(CN2CCC3(CC2)CNC(=O)CO3)o1", "INHIBITION": 33.7},
      {"smiles": "CN(C)C(=O)COC[C@@]12CCC[C@@H]1CN(C1CCC1)C2", "INHIBITION": 12.7},
      {"smiles": "O=C(Nc1nc(-c2ccccc2)ns1)N1CC[C@H](O)C1", "INHIBITION": 9.79},
      {"smiles": "CN(C)C(=O)c1cn2cc(-c3cccc(Cl)c3)n(CC3CC3)c(=O)c2n1", "INHIBITION": 17.8},
      {"smiles": "COc1ccc(CN(Cc2cncn2C)CC2CCCO2)cc1", "note": "(configuration not stated)", "INHIBITION": 35.2},
      {"smiles": "CC(C)NC(=O)COc1cccc(-c2nc(C(C)C)no2)c1", "INHIBITION": 26.8},
      {"smiles": "COc1ccc(C(=O)C2CCCN(Cc3ccccc3O)C2)c(OC)c1", "note": "(configuration not stated)", "INHIBITION": -20.5},
      {"smiles": "Cc1ncc(CN2CCc3c(nc(-c4ccccn4)[nH]c3=O)C2)n1C", "INHIBITION": 31.6},
      {"smiles": "CCC(C)CN1CCC(n2cc(C3CCCCC3)nn2)CC1", "note": "(configuration not stated)", "INHIBITION": 77.6},
      {"smiles": "CC(NC(=O)CCn1cccn1)c1ccc2c(c1)OCCO2", "note": "(configuration not stated)", "INHIBITION": 22.3},
      {"smiles": "CCCN1C[C@@H]2CC[C@H]1CN(Cc1cccc(-n3cccn3)c1)C2", "INHIBITION": 48.2},
      {"smiles": "CC(NC(=O)c1cccc[n+]1[O-])C1CC1", "note": "(configuration not stated)", "INHIBITION": 9},
      {"smiles": "CCCn1ccc2ccc(NC(=O)N(C)CCOC)cc21", "INHIBITION": 20.5},
      {"smiles": "O=C(NCCN1CCOCC1)c1ccn(COc2ccc(F)cc2)n1", "INHIBITION": -8.9},
      {"smiles": "O=C(CC1CCN(c2cccnn2)CC1)Nc1nncs1", "INHIBITION": 31.3},
      {"smiles": "C1CCC(NCC2(N3CCOCC3)CCSC2)C1", "note": "(configuration not stated)", "INHIBITION": 30.8},
      {"smiles": "COc1nn(C)cc1C(=O)N1CCC(c2nnc(-c3ccsc3)o2)CC1", "INHIBITION": 43.3},
      {"smiles": "Cc1cnn(CC(=O)N2CCC3(CCC(=O)N(C4CCCC4)C3)CC2)c1", "INHIBITION": 39.1},
      {"smiles": "OC(CN1CCN(CCOCC(F)(F)F)CC1)c1ccccc1", "note": "(configuration not stated)", "INHIBITION": 56.9},
      {"smiles": "Cc1nc(-c2ccncc2)ncc1C(C)NC(=O)C1=NN(C)C(=O)CC1", "note": "(configuration not stated)", "INHIBITION": -9.29},
      {"smiles": "CS(=O)(=O)NCC1CCCN(C(=O)c2cc3ccccc3o2)C1", "note": "(configuration not stated)", "INHIBITION": 57.8},
      {"smiles": "CCc1ccc(NC(=O)Nc2c(O)oc3ccccc3c2=O)cc1", "INHIBITION": -11.4},
      {"smiles": "CC(C)C(=O)N1Cc2ccccc2CC2(CCCCN2C)C1", "note": "(configuration not stated)", "INHIBITION": 53.2},
      {"smiles": "Cc1nonc1CN(C)c1nc(-c2cccnc2)nc2c1CCNC2", "INHIBITION": 81.1},
      {"smiles": "COc1cc(/C=C/c2ncc(C(=O)O)s2)cc(Cl)c1O", "INHIBITION": -20.9}
    ]}
  ]
}
